The results in this text go back to PubChem BioAssay AID651739 (Broad Institute, 2012).

Among all 5,600 compounds or so, about 4,100 (73%) were called active. Not shown: some 4% with an inconclusive outcome. The set was probably picked from earlier hits. The list is a sample of the results. A number with no mark means an inactive call.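 Rule for the calls: active = mean replicate inhibition above about 95% and at least 55% of replicates individually reaching it (limit read from the data); inconclusive = only one of the two criteria is met; inactive = neither criterion is met.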

A short description of this assay: T. cruzi intracellular proliferation inhibitors, confirmation, cell-based, NIH3T3 host, beta-gal parasite, luminescence, cherry-pick (AID 651739). The conditions noted are these: T. cruzi beta-gal in NIH3T3, GalScreen luminescence, 90 h; at 8.35 µM; stronger effect = higher value.
As for `CC(C)NC(=O)N(C)C[C@H]1OCc2cn(nn2)CCCC(=O)N([C@@H](C)CO)C[C@H]1C`, the inhibition was 2.94%. In the case of `O=C(Nc1cccc(F)c1)N1CCCCN2[C@H](CO)[C@H](c3ccc(C#CC4CC4)cc3)[C@@H]2C1`, the inhibition was 109% (active). Then `CCCN(C)C[C@@H]1Oc2cc(C#Cc3ccc(F)cc3)ccc2S(=O)(=O)N([C@H](C)CO)C[C@H]1C`, with 108% (active); and `C[C@@H]1CN([C@H](C)CO)C(=O)c2cc(C#CC3CCCCC3)cnc2O[C@@H]1CN(C)C(=O)NC1CCCC1`, with 103% (active); and `Cc1ccc(S(=O)(=O)Nc2ccc3c(c2)C(=O)N([C@@H](C)CO)C[C@@H](C)[C@H](CN(C)C(=O)Nc2cccc4ccccc24)OCCCC[C@H](C)O3)cc1`, with 97.1% (active).

Turning to `CC(=O)N(C)C[C@@H]1[C@@H](c2ccc(-c3ccccc3F)cc2)[C@@H](CO)N1C(C)=O`, the inhibition was 19.8%. Then `C[C@@H]1CCCCO[C@@H](CN(C)C(=O)Nc2ccc(F)cc2)[C@H](C)CN([C@H](C)CO)C(=O)c2cc(NC(=O)Nc3cccc4ccccc34)ccc2O1`, with 114% (active); and `C[C@@H]1CN([C@@H](C)CO)C(=O)c2cc(NC(=O)Nc3cccc4ccccc34)ccc2O[C@H]1CN(C)Cc1ccc(Cl)c(Cl)c1`, with 97.9% (active). For `C[C@H]1CN([C@@H](C)CO)S(=O)(=O)c2ccc(C#CC3CCCC3)cc2O[C@H]1CN(C)C(=O)Cc1ccncc1`, the inhibition was 110% (active).

On to `C[C@@H]1CN([C@H](C)CO)S(=O)(=O)c2ccc(C3=CCCC3)cc2O[C@H]1CN(C)Cc1ccccc1F`, for which the inhibition is 99.3% (active). Next, `COc1ccccc1C#Cc1ccc([C@@H]2[C@H](CO)N3CCCCN(C(=O)C4CCCC4)C[C@@H]23)cc1`: 99.8% (active); `Cc1noc(C)c1S(=O)(=O)Nc1ccc2c(c1)C(=O)N([C@@H](C)CO)C[C@H](C)[C@@H](CN(C)C(=O)Nc1cccc3ccccc13)OCCCC[C@H](C)O2`: 99.4% (active); `C[C@@H]1CCCCO[C@@H](CN(C)Cc2ccc(Cl)c(Cl)c2)[C@H](C)CN([C@H](C)CO)C(=O)c2cc(NC(=O)Nc3ccc(F)cc3)ccc2O1`: 88.5%. Next, `C[C@@H]1CCCCO[C@@H](CN(C)Cc2ccc(C(F)(F)F)cc2)[C@@H](C)CN([C@H](C)CO)C(=O)c2cc(NC(=O)Nc3ccccc3)ccc2O1`: 105% (active); `CN1C(=O)c2cc(NC(=O)c3cnccn3)ccc2OC[C@@H]2O[C@H](CC(=O)N[C@@H]3CCN(Cc4ccccc4)C3)CC[C@@H]21`: 99.8% (active). Then `C[C@@H]1CN([C@H](C)CO)C(=O)c2cccc(NC(=O)c3ccc(-c4nccs4)cc3)c2O[C@@H]1CN(C)C(=O)Nc1ccc(C(F)(F)F)cc1`, with 104% (active); and `O=C(NCC1CCCCC1)[C@H]1[C@H](CO)[C@H]2Cn3c(cccc3=O)[C@H]2N1C(=O)CC1CC1`, with 43%. Turning to `O=C(c1ccccc1F)N1C[C@H]2[C@@H](c3ccccc31)[C@@H](CO)N2C(=O)c1ccc(F)cc1`, the inhibition is 46.6%. `CO[C@H](CN(C)S(=O)(=O)c1ccc(Cl)cc1)[C@@H](C)CN(Cc1ccccc1Cl)[C@H](C)CO`: the inhibition was 110% (active).

Consider `C[C@@H]1CN([C@H](C)CO)S(=O)(=O)c2ccc(C#CC3CCCC3)cc2O[C@@H]1CN(C)Cc1cccnc1`, for which the inhibition is 98.8% (active). Then `CCCNC(=O)N(C)C[C@@H]1Oc2ncc(C#Cc3ccccc3F)cc2C(=O)N([C@@H](C)CO)C[C@H]1C`, with 112% (active); and `CN1C(=O)c2cc(NC(=O)c3cnccn3)ccc2OC[C@@H]2O[C@@H](CC(=O)N[C@H]3CCN(Cc4ccccc4)C3)CC[C@H]21`, with 71.5%; and `C[C@@H]1CN([C@@H](C)CO)C(=O)CCCn2cc(nn2)CO[C@@H]1CN(C)S(=O)(=O)c1ccccc1F`, with -12.9%. Turning to `C[C@H]1CN([C@@H](C)CO)S(=O)(=O)c2ccc(C#Cc3cccc(F)c3)cc2O[C@@H]1CN(C)S(=O)(=O)c1cn(C)cn1`, the inhibition is 102% (active).

With `C[C@@H]1CCCCO[C@H](CN(C)Cc2ccccc2)[C@@H](C)CN([C@@H](C)CO)C(=O)c2cc(NC(=O)Nc3ccc(F)cc3)ccc2O1`, the inhibition was 101% (active). Then `COc1cccc(S(=O)(=O)N2CCCCN3[C@H](C2)[C@H](c2ccc(C#CC(C)C)cc2)[C@@H]3CO)c1`, with 102% (active); and `O=C(C1CCC1)N1CCCCN2[C@H](CO)[C@H](c3ccc(-c4cccc(F)c4)cc3)[C@@H]2C1`, with 109% (active); and `C[C@H]1CN([C@@H](C)CO)C(=O)c2cc(NC(=O)Nc3ccc4c(c3)OCO4)ccc2O[C@@H]1CN(C)Cc1ccc(Oc2ccccc2)cc1`, with 103% (active). On to `C[C@H]1CN([C@@H](C)CO)C(=O)Cc2cc(NC(=O)Cc3cn(C)c4ccccc34)ccc2O[C@@H]1CN(C)Cc1ccc(C(F)(F)F)cc1`, for which the inhibition is 104% (active). Next, `N#Cc1ccc(-c2ccc3c(c2)[C@@H]2[C@@H](CCN2C(=O)Cc2ccncc2)[C@@H](CO)N3)cc1`: 112% (active); `OC[C@@H]1[C@H](c2ccc(C#CC3CC3)cc2)[C@@H]2CN(CCC(F)(F)F)CCCCN12`: 105% (active). Next, `CC(=O)NC[C@@H]1[C@@H](c2ccc(-c3ccccc3F)cc2)[C@@H](CO)N1C(=O)C1CC1`: 15.9%; `CC(=O)N1[C@H](CNC(=O)C2CC2)[C@@H](c2ccc(-c3cccc(F)c3)cc2)[C@@H]1CO`: 19.2%. Then `COc1ccccc1NC(=O)N1CCCCN2[C@H](C1)[C@H](c1ccc(-c3ccccc3)cc1)[C@@H]2CO`, with 109% (active). With `OC[C@@H]1[C@H](c2ccc(C#CC3(O)CCCC3)cc2)[C@H]2CN(Cc3cncnc3)CCCCN12`, the inhibition was 99.2% (active). For `C[C@H]1CN([C@@H](C)CO)S(=O)(=O)c2ccc(C#CC3CCCC3)cc2O[C@@H]1CN(C)C(=O)c1cccc(F)c1`, the inhibition was 96.6% (active). For the compound `COc1ccccc1-c1ccc2c(c1)O[C@H](CN(C)S(=O)(=O)c1ccc(C)cc1)[C@@H](C)CN([C@H](C)CO)S2(=O)=O`, the inhibition is 93.9%. Next, `N#Cc1cccc(-c2ccc([C@H]3[C@H](CO)N4CCCCN(C(=O)Nc5cccc(F)c5)C[C@@H]34)cc2)c1`: 94.2%; `CCCNC(=O)N1[C@@H]2c3cccc(=O)n3C[C@H]1[C@H](CO)[C@H]2C(=O)NCC(F)(F)F`: 21.5%; `C[C@@H]1CN([C@@H](C)CO)C(=O)c2cc(NC(=O)Nc3cccc4ccccc34)ccc2O[C@@H](C)CCCCO[C@H]1CN(C)Cc1ccccc1`: 107% (active). Next, `Cc1ccc(S(=O)(=O)Nc2ccc3c(c2)C(=O)N([C@H](C)CO)C[C@H](C)[C@H](CN(C)C(=O)Nc2ccc(F)cc2)OCCCC[C@H](C)O3)cc1`: 108% (active). Next, `Cc1cccc(-c2ccc([C@@H]3[C@H](CO)N4CCCCN(C(=O)c5ccc6c(c5)OCO6)C[C@@H]34)cc2)c1`: 105% (active); `C[C@@H]1CN([C@@H](C)CO)C(=O)c2cc(NC(=O)Nc3ccc4c(c3)OCO4)ccc2O[C@@H]1CN(C)Cc1ccc(Oc2ccccc2)cc1`: 101% (active); `C[C@@H]1CN([C@@H](C)CO)C(=O)c2cc(NC(=O)C3CCCCC3)ccc2O[C@@H](C)CCCCO[C@H]1CN(C)Cc1ccncc1`: 97.3% (active). As for `C[C@H](CO)N1C[C@H](C)[C@H](CN(C)C(=O)C2CCCCC2)Oc2ncc(C#Cc3cccc(F)c3)cc2C1=O`, the inhibition was 102% (active).

For `COc1ccc(S(=O)(=O)Nc2ccc3c(c2)C(=O)N([C@@H](C)CO)C[C@H](C)[C@@H](CN(C)Cc2ccc(C(F)(F)F)cc2)O3)cc1`, the inhibition is 88.7%. Next, `COc1ccc(S(=O)(=O)N2CCCCN3[C@H](C2)[C@H](c2ccc(C#CCC(C)C)cc2)[C@@H]3CO)cc1`: 98.1% (active); `C[C@@H]1CN([C@@H](C)CO)C(=O)c2cc(C#CC3CCCCC3)cnc2O[C@H]1CN(C)S(=O)(=O)c1ccccc1`: 107% (active). `C[C@@H]1CN([C@H](C)CO)S(=O)(=O)c2ccc(-c3cccc(C#N)c3)cc2O[C@@H]1CN(C)C(=O)Nc1ccccc1F`: the inhibition is 86.6%. For `OC[C@H]1[C@H](c2ccc(-c3cccc(F)c3)cc2)[C@@H]2CN(Cc3cncnc3)CCCCN12`, the inhibition was 82.2%.

`C[C@@H]1CCCCO[C@H](CN(C)S(=O)(=O)c2ccc(Cl)cc2)[C@H](C)CN([C@@H](C)CO)C(=O)c2cc(NS(=O)(=O)c3cccs3)ccc2O1`: the inhibition is 105% (active). Then `CCCN(C)C[C@H]1Oc2cc(C#CC3CCCC3)ccc2S(=O)(=O)N([C@H](C)CO)C[C@@H]1C`, with 105% (active); and `N#C[C@@H]1[C@@H](c2ccc(C#Cc3cccc(F)c3)cc2)[C@@H](CO)N1C(=O)C1CCC1`, with 104% (active); and `C[C@@H]1CCCCO[C@@H](CN(C)CC2CC2)[C@H](C)CN([C@H](C)CO)C(=O)c2cc(NC(=O)C3CCCCC3)ccc2O1`, with 99.2% (active).

Take `Cc1ccc(-c2ccc([C@H]3[C@H](CO)N4CCCCN(Cc5cncnc5)C[C@@H]34)cc2)cc1`: the inhibition was 102% (active). Next, `CCCC#Cc1ccc([C@H]2[C@H](CO)N3CCCCN(C(=O)c4ccc5c(c4)OCO5)C[C@@H]23)cc1`: 104% (active). Then `C[C@@H]1CCCCO[C@@H](CN(C)Cc2ccccc2)[C@H](C)CN([C@H](C)CO)C(=O)c2cc(NC(=O)Nc3cccc4ccccc34)ccc2O1`, with 96.4% (active). Regarding `CCN(C[C@H]1[C@H](c2ccccc2)[C@H](CO)N1C(=O)C1CC1)C(=O)NC1CCCC1`, the inhibition is -20.8%. Then `C[C@H](CO)N1C[C@H](C)[C@H](CN(C)C(=O)Nc2ccc(C(F)(F)F)cc2)OCCCC[C@H](C)Oc2ccc(NC(=O)C3CCCCC3)cc2C1=O`, with 109% (active); and `COc1ccc(NC(=O)N(C)C[C@H]2OCCCC[C@H](C)Oc3ccc(NC(=O)Nc4ccc(C(F)(F)F)cc4)cc3C(=O)N([C@@H](C)CO)C[C@@H]2C)cc1`, with 103% (active). As to `CS(=O)(=O)N1[C@@H](C#N)[C@H](c2ccc(C#CC3CCCCC3)cc2)[C@@H]1CO`, the inhibition is 103% (active).

For `N#C[C@H]1[C@@H](c2ccc(C3=CCCCC3)cc2)[C@@H](CO)N1C(=O)NC1CCCCC1`, the inhibition was 105% (active).

For the compound `C[C@@H]1CN([C@H](C)CO)C(=O)c2cc(NC(=O)Nc3ccc(F)cc3)ccc2O[C@@H](C)CCCCO[C@@H]1CN(C)CC1CCCCC1`, the inhibition was 90.7%.

For orientation: inhibition means the change of the read-out against control, counted positive when it falls.
